The values that follow come from ChEMBL document CHEMBL3988442, “University of Dundee, Small-Polar-MMV Screening Library” (2021).

Among all 48,000 compounds or so, about 13,000 (27%) showed an effect of 50% or more. The list shows a part of the results.

This assay concerns Wolbachia pipientis. Description: Anti-Wolbachia Cell-Based Screen. The assay is classed as functional. Also on record: scale not given: in the data most compounds retested in dose-response had high values. As to conditions: 5 µM.
For the compound `Cc1ccc(CNC2(Cc3cc(CC(C)C)on3)COC2)o1`, the “Percent Effect” value is on record as 0.7021%.
In the case of `COCC(=O)N1CCC(c2nc3ccc(N4CCCC4)cn3n2)CC1.O=C(O)C(F)(F)F` it was -11.72%; in that of `NC(=O)C1CN(C(=O)Nc2ccccc2Oc2ccccc2Cl)CCO1` (stereo not drawn), 94.62%; in that of `COCCOCC(=O)NC(C#N)c1cccc(Cl)c1Cl` (stereo not drawn), -5.462%.
In the case of `CC(O)C(=O)N1CCC(c2nccn2Cc2cscn2)CC1` (stereo not drawn) it was -11.64%.
In the case of `Cc1nc(CN2CCCC(Nc3ncnc4ccsc34)C2)no1` (stereo not drawn) it was 36.74%.
Take `CC(C)CN1C[C@@H]2CN(C(=O)c3cccn3C)C[C@@H]2C1=O`: the “Percent Effect” value is reported as -8.322%.
Next, `Fc1ccc2[nH]c(C3CCCN3Cc3c[nH]cn3)nc2c1` (stereo not drawn): -35.05%.
As to `O=C(c1cccnc1)N1CCCC1c1nc(O)cc(-c2ccccn2)n1` (stereo not drawn), the “Percent Effect” value was 120.2%.
Next, `O=C(c1ccco1)N1CCC(n2cc(-c3ccsc3)nn2)CC1`: 0.1659%.
In the case of `COCCN1C[C@@H](C)[C@@]2(COCCN(C(=O)c3cccs3)C2)C1.O=C(O)C(F)(F)F` it was 3.824%; in that of `Cc1nn(C)c(C)c1CCC(=O)N1CCN(CCn2cncn2)CC1`, 2.467%; in that of `O=C1CCc2cc(-c3csc(CCN4CCCC4=O)n3)ccc2N1`, -1.736%.
In the case of `CCOc1ccccc1CNC(=O)N(CC)C(C)c1cccnc1` (stereo not drawn) it was 2.92%; in that of `c1cc(CN2CCCN(c3ccc4cc[nH]c4n3)CC2)ccn1`, -27.97%.
Turning to `O=C(NC1CCCC1)[C@@H]1C[C@@H]2CCN(Cc3ccoc3)C[C@H]2O1.O=C(O)C(F)(F)F`, the “Percent Effect” value amounted to 111.5%.
In the case of `Cn1cc(Cl)c(CN2CCn3nc(C(=O)Nc4ccccc4)cc3C2)n1` it was -7.275%; in that of `O=C(N1CCOCC1)N1CC[C@H]2[C@@H]1CCC(=O)N2c1ccccc1`, -0.9647%.
In the case of `CCc1ncc(C(=O)NC(C)(C)CC)s1` it was -4.681%; in that of `Cc1ccc(C(=O)NCCCC2(C3OCCO3)CCOCC2)cc1C`, -3.842%.
Next, `O=C(O)C(F)(F)F.O=c1ccc2c([nH]1)CCC(NCc1ccc(F)cc1)C2` (stereo not drawn): 112.4%; `c1ccc(N2CCCC(c3nc(-c4cccnn4)no3)C2)nc1` (stereo not drawn): -11.75%.
Turning to `Cc1nc(CN2CCCC2Cn2cncn2)nc2ccccc12` (stereo not drawn), the “Percent Effect” value was determined as 12.85%.
Next, `CC(C1CC1)N(C)C(=O)c1cnc(-c2ccc3c(c2)OCO3)s1` (stereo not drawn): -9.871%; `CC1CCN(CC(O)Cn2cnc3ccc(Cl)cc3c2=O)CC1` (stereo not drawn): -0.72%.
In the case of `CCCN(Cc1ccccc1)Cn1nc(C)c2c(C)onc2c1=O` it was 10.45%; in that of `O=C(O)C(F)(F)F.O=C1CCC2(CCCN(C(=O)c3ccccn3)CC2)N1` (stereo not drawn), -22.06%; in that of `Cc1ccc(-c2noc(C(C)(C)NS(C)(=O)=O)n2)cc1F`, 124.7%.
Next, `O=C(CN1C[C@H]2CC[C@@H]1CN(Cc1ccccn1)C2)Nc1ccccc1`: 0.8626%; `c1cnn(CC2CCCN2Cc2nc(-c3ccoc3)no2)c1` (stereo not drawn): -2.106%; `Cc1cccc(N2CC3(COCCN(c4ccncn4)C3)OCC2=O)c1` (stereo not drawn): -13.92%.
On to `COCC1N(C(=O)c2ccco2)[C@H]2CC[C@]1(O)CC2` (stereo partly drawn), for which the “Percent Effect” value was 106.6%.
Consider `Cc1ccc(-c2cc(C(=O)NCCC3=CCCCC3)[nH]n2)o1`, for which the “Percent Effect” value is listed as 9.696%.
Next, `Cc1nc(C)n(Cc2cccc(NC(=O)NC(C)(CO)C3CC3)c2)n1` (stereo not drawn): -1.537%; `Cc1cc(C)n(CC2CN(Cc3nc(C4CC4)no3)CCO2)n1` (stereo not drawn): 104.8%.
Next, `CN(CCc1ccc2c(c1)CCO2)C1CCS(=O)(=O)CC1`: -8.2%; `Cc1ccc(CN(CCN(C)C)Cc2nc3ccccc3[nH]2)s1`: -0.2455%.
Next, `Cn1ccc2c(C(=O)N3CCN(C(=O)C4CCCC4)CC3)cccc21`: 117.3%; `O=C(CNc1cc2c(cc1Cl)OCCO2)NCC(F)(F)F`: 19.2%; `O=C(c1ccc(O)cn1)N1CCOC(c2ccc(Cl)c(Cl)c2)C1` (stereo not drawn): -8.844%.
Turning to `O=C(COCC1CCCCO1)N1CCN(Cc2ccccc2F)C(=O)C1` (stereo not drawn), the “Percent Effect” value was -11.31%.
With `O=C(c1cc(-c2ccco2)nc2c(Cl)cccc12)N1CC[C@H]2CNC[C@H]21`, the “Percent Effect” value is -4.812%.
Next, `CC(NCc1ccc(OCC(N)=O)cc1)c1ccc(Cl)cc1Cl.Cl` (stereo not drawn): -2.997%; `CNS(=O)(=O)c1ccccc1N1CCN(C(=O)NC(C)C)CC1`: -1.761%; `Cc1nn(CC(=O)N2CCN(Cc3cnn(C)c3C)CC2)cc1Br`: 123%.
Next, `O=C(c1cccc(C(F)(F)F)c1)N1CC(=O)N(C2CCC2)CC(O)C1` (stereo not drawn): 119.9%; `O=C(Cc1cccs1)N1CCC2(CCCN(CC3CCOCC3)C2)C1` (stereo not drawn): -3.748%.
Regarding `CC(C)CC(C)NCc1cccnc1N1CCOCC1` (stereo not drawn), the “Percent Effect” value is 1.673%.
Next, `CC1=C(C(=O)NCCc2n[nH]c3c2CCCC3)C(C)NC(=O)N1` (stereo not drawn): 140.8%.
With `O=C(O)C(F)(F)F.O=C(c1cccnc1)N1CCC2(CCN(C(=O)N3CCCC3)CC2)C1`, the “Percent Effect” value stood at 121.5%.
Next, `CN1CC(C(=O)NCc2ccc(Br)cc2F)CC1=O` (stereo not drawn): 97.3%; `NC(=O)c1cnc(NCC(=O)NCc2ccccc2)c(Cl)c1`: -2.32%; `O=C(c1cnn2c1OCCC2)N1CCN(C(=O)C2CCCO2)CC1` (stereo not drawn): 101.5%.
